The values below come from the supplement of paper PMC6522484.

± gives the standard deviation of the averaged measurements.

The subject of assay [1] is DLD1. Put plainly: cell viability (CellTiter-Glo) relative to plate median (fraction of plate median); higher = more viable cells. The settings on record: 5 µM; treatment time 24 h; reporter: 7TFP. An outline of the steps: (§1)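 Two independent replicates were averaged for each reported value. Library compounds were applied at a final 5 µM for 24 h to colorectal cancer cell lines stably expressing lentiviral TCF/Wnt firefly luciferase reporters. Firefly luciferase or CellTiterGlo luminescence from each well was normalised to the plate median.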

Assay [2] concerns HCT116. Described as above. The settings on record: 5 µM; treatment time 24 h; reporter: TCF4/Wnt. An outline of the steps: as §1
The subject of assay [3] is SW480. Described as above. The settings on record: 5 µM; treatment time 24 h; reporter: 7TFP. In a few lines:
as §1

Assay [4] has as its system DLD1. Put plainly: TCF/Wnt firefly luciferase reporter signal relative to plate median (fraction of plate median); higher = higher Wnt reporter signal. The settings on record: 5 µM; treatment time 24 h; reporter: 7TFP. An outline of the steps:
as §1
(In general: A reporter such as luciferase makes a cellular process visible.)

Assay [5] has as its system SW480. Described as above. The conditions noted are these: 5 µM; treatment time 24 h; reporter: 7TFP. In a few lines:
as §1

Turning to `CC1=C(/C=C/C(C)=C/C=C/C(C)=C/C=C/C=C(C)/C=C/C=C(C)/C=C/C2=C(C)CCCC2(C)C)C(C)(C)CCC1` [beta-CAROTENE], the cell viability was found to be 0.966 ± 0.0042 in assay [1], 1 ± 0.064 in assay [2] and 0.984 ± 0.0014 in assay [3]. Besides, the “TCF/Wnt firefly luciferase reporter signal” value in assay [4] was determined as 0.932 ± 0.018; in assay [5], 0.983 ± 0.052.

On to `CC(=O)/C=C\[C@@H]1[C@@]2(C)CCCC(C)(C)C2CC[C@@]1(C)O` (stereo not given in full), for which the results for the cell viability in assay [1], in assay [2] and in assay [3] were 1 ± 0.025, 1.14 ± 0.05 and 1.055 ± 0.0071, respectively. Besides, the figures for the “TCF/Wnt firefly luciferase reporter signal” value in assay [4] and in assay [5] were 1.165 ± 0.0071 and 0.93 ± 0.11, respectively.

For the compound `COC(=O)CC[C@@H](C)[C@H]1CC[C@H]2[C@@H]3CC[C@@H]4C[C@H](O)CC[C@]4(C)[C@H]3C[C@H](O)[C@]12C`, the cell viability in assay [1] came to 0.964 ± 0.065; in assay [2], 1.02 ± 0.097; in assay [3], 0.944 ± 0.018. The “TCF/Wnt firefly luciferase reporter signal” value is 0.955 ± 0.079 in assay [4] and 0.875 ± 0.061 in assay [5].

Consider `CCCCNc1cc(C(=O)O)cc(S(N)(=O)=O)c1Oc1ccccc1`, for which the results for the cell viability in assay [1], in assay [2] and in assay [3] were 1.015 ± 0.0071, 0.947 ± 0.022 and 1.04 ± 0.035, respectively. Also, the “TCF/Wnt firefly luciferase reporter signal” value in assay [4] came to 1.03 ± 0.16; in assay [5] it was 1.06 ± 0.057.

`OCCN(CCO)c1nc(N2CCCCC2)c2nc(N(CCO)CCO)nc(N3CCCCC3)c2n1`: the cell viability in assay [1] is 0.905 ± 0.0042; in assay [2] it was 0.991 ± 0.013; in assay [3], 0.973 ± 0.016. For the same compound, the figures for the “TCF/Wnt firefly luciferase reporter signal” value in assay [4] and in assay [5] were 1.13 ± 0.042 and 1.03 ± 0.028, respectively.

`COC(=O)[C@@H]1OC(=O)C2OC23[C@@]1(C)CCC1[C@]2(C)C(C[C@H](O)[C@]13C)C(C)(C)[C@H](OC(C)=O)C[C@@H]2OC(C)=O` (stereo partly drawn) [7beta-HYDROXY-7-DESACETOXYKHIVORINIC ACID, METHYL ESTER]: the cell viability is 1.01 ± 0.095 in assay [1], 1.065 ± 0.0071 in assay [2] and 1.05 in assay [3]. Further, the entries for the “TCF/Wnt firefly luciferase reporter signal” value in assay [4] and in assay [5] were 1.11 ± 0.18 and 1.03 ± 0.042, respectively.

With `C[C@H](N)CO`, the cell viability in assay [1] came out at 0.911 ± 0.034; in assay [2] it was 0.902 ± 0.047; in assay [3], 0.93 ± 0.035. Moreover, the figures for the “TCF/Wnt firefly luciferase reporter signal” value in assay [4] and in assay [5] were 0.908 ± 0.058 and 1.12 ± 0.092, respectively.

On to `COc1c(O)cc(O)cc1O`, for which the cell viability was found to be 1.01 ± 0.04 in assay [1], 0.694 ± 0.33 in assay [2] and 1.01 ± 0.021 in assay [3]. For the same compound, the “TCF/Wnt firefly luciferase reporter signal” value in assay [4] was determined as 1.09 ± 0.064; in assay [5], 1.03 ± 0.042.

For the compound `CC1(C)C(=O)C=CC2(C)C1C=CC1(C)C2CCC2(C)C(c3ccoc3)OC(=O)C3OC312` (stereo not given), the cell viability in assay [1] worked out at 1.07 ± 0.042; in assay [2] it was 1.1 ± 0.13; in assay [3], 1.05. The results for the “TCF/Wnt firefly luciferase reporter signal” value in assay [4] and in assay [5] were 1.01 ± 0.1 and 0.964 ± 0.094, respectively.

On to `COc1ccc2c(c1)OC1(O)COc3cc(OC)c(OC)cc3C1=C2` (stereo not given), for which the cell viability in assay [1] was 1.01 ± 0.035; in assay [2], 1.05 ± 0.05; in assay [3], 1.08 ± 0.035. Also, the “TCF/Wnt firefly luciferase reporter signal” value in assay [4] was found to be 0.985 ± 0.13; in assay [5] it was 0.895 ± 0.075.

Take `CCCc1ncc(C[n+]2ccccc2C)c(N)n1`: the figures for the cell viability in assay [1], in assay [2] and in assay [3] were 0.995 ± 0.05, 0.935 ± 0.059 and 0.972 ± 0.0028, respectively. Also, the “TCF/Wnt firefly luciferase reporter signal” value came out at 0.956 ± 0.057 in assay [4] and 0.987 ± 0.011 in assay [5].

Regarding `O=C(O)C1CC([C@@H]2CCCCN2)CN2CCCCC12` (stereo not given in full), the figures for the cell viability in assay [1], in assay [2] and in assay [3] were 1.03 ± 0.11, 1.03 ± 0.17 and 0.981 ± 0.015, respectively. Also, the “TCF/Wnt firefly luciferase reporter signal” value in assay [4] is 1.07 ± 0.064; in assay [5], 1 ± 0.064.

`CC(C)CC1NC(=O)C2CCCN2C1=O` (single isomer, unassigned; isomere) [Cyclo(leucylprolyl) (Isomere)]: the results for the cell viability in assay [1], in assay [2] and in assay [3] were 0.919 ± 0.068, 0.94 ± 0.016 and 1.02 ± 0.054, respectively. The “TCF/Wnt firefly luciferase reporter signal” value in assay [4] is 0.69 ± 0.27; in assay [5] it was 1.12 ± 0.064.

As to `COc1cc(OC)c2c(=O)c(-c3ccccc3)c(C)oc2c1OC`, the results for the cell viability in assay [1], in assay [2] and in assay [3] were 1.07 ± 0.15, 1.05 ± 0.078 and 1.01 ± 0.052, respectively. In addition, the “TCF/Wnt firefly luciferase reporter signal” value was 1 ± 0.069 in assay [4] and 0.9545 ± 0.00071 in assay [5].

Consider `CC1/C(=N/O)C[C@@H]2C[C@H]1C2(C)C` (stereo not given in full), for which the cell viability in assay [1] is 1.07 ± 0.014; in assay [2], 1.09 ± 0.014; in assay [3], 1.02 ± 0.037. Also, the “TCF/Wnt firefly luciferase reporter signal” value in assay [4] stood at 1.08 ± 0.042; in assay [5], 0.919 ± 0.17.
